Results on 98 molecules are retold here after ChEMBL document CHEMBL3988442, “University of Dundee, Small-Polar-MMV Screening Library” (2021).

Values joined by “and” are separate entries in the source; they are usually repeats but may differ in a detail not shown here. Identical values can stand only once. The whole screen tested about 38,000 compounds, of which about 1,200 (3.2%) showed an effect of 50% or more. The median lay at about -58%. What follows is part of a selection rich in strong results, with near analogues and random picks from the rest.

The subject of this test is Plasmodium falciparum. Nature of the test: Calibr Malaria Delayed Death Assay SOP. Type of test: functional, organism-based. Set-up: scale not given: in the data most compounds retested in dose-response had high values. The settings on record: concentration 4.99e-06 (unit not given; other assays of the set use mol/L).

Consider `CS(=O)(=O)c1cncnc1C1CCCNC1.Cl` (stereo not drawn), for which the “Percent Effect” value was -139%.

Consider `COCCN1CCCC12CCN(Cc1cncn1C)CC2.O=C(O)C(F)(F)F.O=C(O)C(F)(F)F`, for which the “Percent Effect” value was -15.64%. Same read-out and setting: the figure for `Cc1ccc(-c2nc(CCNC(=O)C3CC(=O)N(C)C3)cs2)cc1` (stereo not drawn) is -66.89%; for `COc1cccc(CN(C)Cn2nc(C(C)(C)C)ccc2=O)c1` it is -38.19%. Still for that read-out and setting: then `COc1cccc2ccn(CC(=O)NC(C)C)c12`, with -78.35%; and `Cc1nc(-c2cccc(C(=O)O)c2)c[nH]1`, with -344.9%; and `CS(=O)(=O)C1CCN(S(=O)(=O)Cc2cccc(F)c2)CC1`, with -94.28%. Same read-out and setting: then `Cc1cc(NC(=O)CN2CCCCC2Cn2nc(C)nc2C)on1` (stereo not drawn), with -33.53%; and `Cn1ncnc1CNC(=O)N(CCCO)C1CCc2ccccc21` (stereo not drawn), with -16.9%; and `O=C(CCN1CCc2[nH]nc(C(F)(F)F)c2C1)Nc1ccccc1`, with -17.85%. Take `Cc1cccc(CN2CC[C@@H]3[C@@H]2CCN3C(=O)c2cc(C)oc2C)n1.O=C(O)C(F)(F)F`: the “Percent Effect” value was determined as -98.87%.

Consider `COc1cc(-c2cccc3c2OC(CN)C3)ccc1O` (stereo not drawn), for which the “Percent Effect” value was 37.76%. Take `O=C(CCc1ccco1)N1CCCN(Cc2cscn2)CC1`: the “Percent Effect” value was -137.4%. Take `CCCNCc1ncc(C)c(OC)c1C`: the “Percent Effect” value was -91.87%. Same read-out and setting: the figure for `O=S(=O)(NCC(O)c1ccc2c(c1)CCO2)c1ccccc1F` (stereo not drawn) is -109.3%; for `CCC(=O)NC(c1ccc(C)cc1)c1cccc(S(C)(=O)=O)c1` (stereo not drawn) it is -119.8%. On the same count and under the same terms, the figure for `O=C(O)C(F)(F)F.O=C(O)C(F)(F)F.O=C(O)C(F)(F)F.c1ccc(CN2CCC3(CC2)CCN(Cc2cccs2)C3)nc1` is 53.66%; for `Cn1cc(CN2CCC3(CCCN(Cc4ccccn4)C3)CC2)cn1` it is -52.6%; for `COCCN1CCC(CNC(=O)C2(c3ccccc3)CCC2)C1` (stereo not drawn) it is -3.533%. Still for that read-out and setting: the figure for `Cn1nc2c(cc1=O)CN(Cc1nc(N)c3ccccc3n1)CC2` is -169.7%; for `CS(=O)(=O)N1CCC2(CCN(C(=O)c3cccnc3)CC2)C1.O=C(O)C(F)(F)F` it is -35.24%; for `CCNC(=O)c1c2c(N3CCN(C)CC3)ncnc2n2ccccc12` it is -74.14%. For `Cc1ccc(N2CCC3(CCN(Cc4ccccn4)CC3)CC2)nn1`, the “Percent Effect” value is reported as -24.83%.

Consider `CN(C)CC1CSCCCN1S(=O)(=O)c1ccc(C(F)(F)F)cc1` (stereo not drawn), for which the “Percent Effect” value was 60.28%.

Regarding `O=C(O)C(F)(F)F.O=C(O)C(F)(F)F.O=C(O)C(F)(F)F.O=C(O)C(F)(F)F.c1ccc(CN2CCC3(CC2)CCN(Cc2cccnc2)C3)nc1`, the “Percent Effect” value is listed as 17.02%. The same measure, in the same setting: the figure for `Cc1cccc(C2CCCN(C(=O)c3ccncc3)C2)n1` (stereo not drawn) is -31.2%.

Consider `FC(F)(F)c1n[nH]c2c1CN(CCc1ccccn1)CC2`, for which the “Percent Effect” value is reported as -42.86%.

With `CN1CCC(c2cccc(Cc3ccc(C(F)(F)F)cc3)n2)CC1`, the “Percent Effect” value worked out at 50.24%. `O=C(O)C(F)(F)F.c1cnc(N2CCC3(CN(CC4CCOC4)C3)C2)nc1` (stereo not drawn): the “Percent Effect” value is -18.8%. On the same count and under the same terms, then `CC1(c2ccccc2)CCC(=O)N(CCN2CCOCC2)C1` (stereo not drawn), with -51.4%; and `O=C(O)C(F)(F)F.O=C(O)C(F)(F)F.O=C1N(Cc2cccnc2)CCC12CCCN(c1ncccn1)C2` (stereo not drawn), with -131.5%; and `Cc1nc(-c2cccnc2)ncc1C(=O)N1CCCC(N(C)C)CC1` (stereo not drawn), with -60.09%. The same measure, in the same setting: then `Cc1cc(C)cc(C2(C(=O)NCC3CCN(CC(F)(F)F)C3)CC2)c1` (stereo not drawn), with -75.87%. In the case of `COc1ccc(-c2cccc3c2OC(CN)C3)cc1F` (stereo not drawn), the “Percent Effect” value worked out at 62.39%. Still for that read-out and setting: the figure for `COC[C@@]12CCO[C@@H]1CCN(C(=O)Cc1cccc(F)c1)C2` is -44.15%; for `COc1c(F)cc(-c2cccc3c2OC(CN)C3)cc1F` (stereo not drawn) it is 35.23%. On the same count and under the same terms, then `Cc1cc2c(c(-c3cncc(C(=O)N4CCCC4)n3)c1)OC(CN)C2` (stereo not drawn), with 3.853%; and `CN(C)CC1CSCCCN1S(=O)(=O)Cc1ccc(C(F)(F)F)cc1` (stereo not drawn), with 9.215%; and `CC(=O)c1cccc(-c2c[nH]c(C)n2)c1`, with -59.83%. On the same count and under the same terms, the figure for `COc1ncc(CN2CCC3(CCCN(CC4CCCCC4)C3)C2)cn1` (stereo not drawn) is -65.28%.

Take `Cn1cc(N2CC3(CCN(Cc4cccnc4)CC3)OCC2=O)cn1.O=C(O)C(F)(F)F.O=C(O)C(F)(F)F`: the “Percent Effect” value is listed as -71.74%. `OCCCN1CCc2[nH]nc(C(c3ccccc3)c3ccccc3)c2C1`: the “Percent Effect” value came out at 71.73%. On the same count and under the same terms, then `OCCN1CCc2[nH]nc(C(c3ccccc3)c3ccccc3)c2C1`, with 59.95%; and `Cc1cc2c(c(-c3c[nH]c(C)n3)c1)OC(CN)C2` (stereo not drawn), with 79.27%.

For `Fc1ccc(Cc2cccc(C3CCN(C4CCOCC4)CC3)n2)cc1`, the “Percent Effect” value was 38.56%. As to `NCC1Cc2cccc(-c3ccc(O)c(F)c3)c2O1` (stereo not drawn), the “Percent Effect” value came out at 82.73%. As for `O=C(C1CCCN(Cc2ccccc2)C1)N1CCc2sccc2C1` (stereo not drawn), the “Percent Effect” value was 11.44%. In the case of `CCN(Cc1cccc2c1OCO2)C(=O)NC1CC1`, the “Percent Effect” value is -37.14%. `CCc1nccn1C1CCCN(C(=O)c2cncn2-c2ccccc2)C1` (stereo not drawn): where the note is “4.99 µM”, the “Percent Effect” value is -131.8% and -127.1%.

Consider `CN1CCC(c2cccc(Cc3ccccc3)n2)CC1`, for which the “Percent Effect” value is reported as -0.8146%. Same read-out and setting: the figure for `CC(C)Cc1noc(C2CCCN(C(=O)CCc3cnn(C)c3)C2)n1` (stereo not drawn) is -27.67%; for `O=C(O)C(F)(F)F.c1cnc(N2CCCC3(CCN(CC4CCOC4)CC3)C2)nc1` (stereo not drawn) it is 55.15%. Turning to `CC1CN(C(=O)Nc2cc(C(F)(F)F)c[nH]c2=O)CC(C)(C)O1` (stereo not drawn), the “Percent Effect” value is recorded as -36.51%. As for `O=C(O)C(F)(F)F.c1cnc(N2CCC3(CCN(CC4CCOC4)CC3)C2)nc1` (stereo not drawn), the “Percent Effect” value is listed as -17.94%. Take `O=S(=O)(C1CC1)N1CCC2(CCCN(Cc3ccccn3)C2)CC1`: the “Percent Effect” value was -27.08%. The same measure, in the same setting: then `CCCN1CCC(CNC(=O)C2(c3cccc(C)c3)CC2)C1` (stereo not drawn), with -64.24%. `CC(NC(=O)C1CN(c2ncnc3c2nnn3C)C1)c1ccccc1` (stereo not drawn): the “Percent Effect” value was determined as -135.3%. Same read-out and setting: then `O=C(O)C(F)(F)F.O=C(O)C(F)(F)F.c1ccc(CN2CCCC3(CCN(CC4CCCO4)CC3)C2)nc1` (stereo not drawn), with 10.98%; and `CC(=O)N1CCN(C(=O)NCCc2ccc(Cl)s2)CC1`, with -108.8%; and `COC1CCN(C(=O)C2CCCC2)CC(=O)N(C)c2ccccc21` (stereo not drawn), with -134%. The same measure, in the same setting: the figure for `O=C(O)C(F)(F)F.O=C(O)C(F)(F)F.c1ccc(CN2CCC3(CC2)CCN(c2ccccn2)C3)nc1` is -1.583%; for `CSCCC(=O)NCc1cc2n(n1)CCCN(C1CCCCC1)C2` it is -96.84%.

Take `CCCN1CCC(CNC(=O)C2(c3ccccc3)CCC2)C1` (stereo not drawn): the “Percent Effect” value turned out to be 65.3%. On the same count and under the same terms, the figure for `O=C(c1cccc(F)c1)N1CC[C@@H]2CN(c3ncccn3)CCO[C@@H]2C1` is -63.21%; for `CCCN(CCn1c(=O)oc2ccccc21)CC1CC1` it is 13.79%. With `O=S(=O)(c1ccc(F)cc1F)N1CCCCC1c1nnc2n1CCCC2` (stereo not drawn), the “Percent Effect” value is -68.7%.

For the molecule `O=C(Cc1ccccc1)C1CCCN(Cc2cncn2C2CCCC2)C1` (stereo not drawn), the “Percent Effect” value is on record as 56.54%.

For `COCCn1cncc1CN1CCC(C(C)=O)(c2ccccc2)CC1`, the “Percent Effect” value came to -24.83%.

On to `CC(O)CN1CCc2[nH]nc(C(c3ccccc3)c3ccccc3)c2C1` (stereo not drawn), for which the “Percent Effect” value was 40.85%. On the same count and under the same terms, then `CCc1ccc(C(=O)N2CC(C(=O)NC(C)C)C3(CCOCC3)C2)cc1` (stereo not drawn), with -34.39%; and `COCCn1cncc1CN1CCCC(C)(c2ccccc2)C1` (stereo not drawn), with 61.23%; and `CC1(c2ccccc2)CCCN(C(=O)c2ccn3nnnc3c2)C1` (stereo not drawn), with -91.8%. Same read-out and setting: the figure for `Cc1cc(C)c(CNC(=O)NCC2Cc3ccccc3O2)c(=O)[nH]1` (stereo not drawn) is -144.1%; for `Cc1nc(CC(=O)N2CCCC(n3ccnc3C(C)C)C2)cs1` (stereo not drawn) it is -131%. Regarding `Cc1ccsc1C(O)CNC(=O)Cc1ccc(S(=O)(=O)C(C)C)cc1` (stereo not drawn), the “Percent Effect” value amounted to 0.3509%. On the same count and under the same terms, the figure for `Cc1ccc(N(CCC#N)C(=O)CCc2cscn2)cc1C` is -62.62%; for `Cc1ccc(C(O)CNC(=O)NCc2c(C)cc(C)[nH]c2=O)cc1` (stereo not drawn) it is -76.06%; for `CCN1CCC(CNC(=O)C2(c3ccc(F)cc3)CC2)C1` (stereo not drawn) it is 28.54%. Same read-out and setting: then `Cc1cccc(N2CCC3(CCN(Cc4ccccn4)CC3)CC2)n1.O=C(O)C(F)(F)F.O=C(O)C(F)(F)F`, with 62.64%; and `CCOCCC(=O)N1CCN(CC(C)O)CC1` (stereo not drawn), with -101.9%. Still for that read-out and setting: then `Cc1ccc(C(=O)N2C[C@@H]3CCCO[C@@H]3[C@H](N(C)Cc3ccco3)C2)o1.O=C(O)C(F)(F)F`, with -32.67%. Consider `CN(CCc1ccccn1)C(=O)C(O)c1ccc(Br)cc1` (stereo not drawn), for which the “Percent Effect” value is listed as -90%.

Consider `COc1cc(N2C[C@@H]3COC[C@@H](Cc4nc(C)no4)[C@@H]3C2)ncn1`, for which the “Percent Effect” value was -87.35%. On to `CN(C)CC1CSCCCN1C(=O)c1ccc(C(C)(C)C)cc1` (stereo not drawn), for which the “Percent Effect” value is recorded as 0.9343%. `O=C(Cn1nc(N2CCOCC2)ccc1=O)Nc1nccs1`: the “Percent Effect” value was -91.76%. For `Cc1cccc(OC2CCN(S(=O)(=O)Cc3cccc(F)c3)CC2)n1`, the “Percent Effect” value was -131.9%. On the same count and under the same terms, the figure for `CCN(CC)C(=O)CSc1nc2c(cnn2CCO)c(=O)[nH]1` is -60.63%; for `CN(C)C(=O)CN1CCOCC2(CCN(c3ncc(F)cn3)CC2)C1.O=C(O)C(F)(F)F` it is -87.82%. The same measure, in the same setting: then `CC1(c2ccccc2)CCCN(Cc2cncn2C2CCCC2)C1` (stereo not drawn), with 90.6%; and `CN(C)CC1CSCCCN1S(=O)(=O)Cc1cccc(F)c1` (stereo not drawn), with 58.19%; and `CC(=O)N1CCN(C(=O)Nc2ccc(Cl)cc2)[C@H]2CS(=O)(=O)C[C@H]21`, with -18.79%.

Take `[O-][S+](CCN1CCc2[nH]nc(C(F)(F)F)c2C1)c1ccccc1` (stereo not drawn): the “Percent Effect” value is recorded as -19.45%.

Turning to `Cc1noc(C)c1CN1CC[C@H]2OCC[C@@]2(C(=O)N2CCOCC2)C1.O=C(O)C(F)(F)F`, the “Percent Effect” value is listed as -52.8%. On the same count and under the same terms, then `COc1cc(-c2cccc3c2OC(CN)C3)cc(OC)c1OC` (stereo not drawn), with 46.68%. The same measure, in the same setting: then `O=C(O)C(F)(F)F.O=C(O)C(F)(F)F.c1cncc(OC[C@]23COC[C@H]2CN(C2CCOCC2)C3)c1`, with -14.64%; and `CCN1CCO[C@@H]2CN(C(=O)NCc3ccccc3)CC[C@@H]2C1`, with -134.2%. `CC1(c2ccccc2)CCCN(Cc2cncn2C2CC2)C1` (stereo not drawn): the “Percent Effect” value stood at 67%. Still for that read-out and setting: the figure for `O=C(C1CCCN(Cc2cccnc2)C1)N1CCc2sccc2C1` (stereo not drawn) is -120.1%.
